Bioassay records as filed in PubChem BioAssay.
ATG4B inh = ATG4B (human) cysteine protease inhibition | AID 504462 | 340,000 compounds, 0.51% hits | ATG4B cleavage of LC3-PLA2, NBD-HPC fluorescence, 1 h | Q9Y4P1 | inhibition, % at 8.33 µM; in the data active means inhibition above about 40%
SUMO1-SIM PPI = modulators of human SUMO1-mediated protein-protein interactions. P63165. SUMO1 binding to a labelled peptide, TR-FRET, 1 h. inhibition, % at 20 µM. 360,000 compounds, 0.33% hits. AID 602429; in the data active means inhibition above about 37%
Rin1-Abl PPI inh = blocks binding of human Rin1 to Abl; 360,000 compounds, 0.4% hits; TR-FRET Rin1/Abl binding, biochemical; inhibition, % at 7.35 µM; AID 588664; P00519+Q13671; in the data active means inhibition above about 5%, passing the limit was not always enough
Neddylation inh = blocks human cullin neddylation; TR-FRET cullin neddylation, biochemical; AID 651699; P61081+Q13564; inhibition, % at 25 µM; 360,000 compounds, 0.58% hits; in the data active means inhibition above about 36%
Target sequence (P61081 whole entry, looked up): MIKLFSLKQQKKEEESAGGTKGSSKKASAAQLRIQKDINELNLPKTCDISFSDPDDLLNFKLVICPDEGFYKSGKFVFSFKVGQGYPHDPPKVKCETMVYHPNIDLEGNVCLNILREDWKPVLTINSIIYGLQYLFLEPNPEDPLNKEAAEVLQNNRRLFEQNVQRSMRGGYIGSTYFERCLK
Target sequence (Q13564 whole entry, looked up): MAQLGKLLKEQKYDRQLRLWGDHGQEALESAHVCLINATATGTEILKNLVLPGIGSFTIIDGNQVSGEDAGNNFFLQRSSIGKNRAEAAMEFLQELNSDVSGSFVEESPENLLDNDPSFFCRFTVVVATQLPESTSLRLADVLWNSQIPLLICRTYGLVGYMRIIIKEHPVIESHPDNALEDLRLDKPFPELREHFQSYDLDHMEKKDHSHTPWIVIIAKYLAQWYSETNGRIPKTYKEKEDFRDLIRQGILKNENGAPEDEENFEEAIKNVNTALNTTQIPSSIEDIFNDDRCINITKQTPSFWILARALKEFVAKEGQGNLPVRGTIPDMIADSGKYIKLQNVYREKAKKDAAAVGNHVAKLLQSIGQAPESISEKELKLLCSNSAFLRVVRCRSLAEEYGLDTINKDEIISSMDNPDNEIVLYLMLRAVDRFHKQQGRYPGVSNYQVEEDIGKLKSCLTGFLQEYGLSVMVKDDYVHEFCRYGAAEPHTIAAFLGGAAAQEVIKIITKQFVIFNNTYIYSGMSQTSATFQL
ATG4B conf = confirmation of human ATG4B inhibitors; shares compounds with ATG4B inh; ATG4B protease fluorescent substrate cleavage assay; inhibition, % at 8.33 µM; 320 compounds, 92% hits; AID 504757; in the data active means inhibition above about 39%
PLA2 ctr = counter-screen for ATG4B inhibitors: human phospholipase A2. shares compounds with ATG4B inh. purified PLA2, NBD-C6-HPC fluorescence, 45 min. inhibition, % at 8.33 µM. 1,600 compounds, 66% hits; in the data active means inhibition above about 50%
Large screens that a line does not name were inactive (follow-up assays come after a bar, where shown). Rows were chosen to be rich in hits. Some 1.7% of all compounds tested hit in one or more screens of this group.

CN(Cc1ccccc1)S(=O)(=O)c1ccc(NC(=S)NC(=O)C2CCCC2)cc1	ATG4B inh 50.4 | PLA2 ctr inactive
O=C(c1ccc(Cl)cc1)c1oc2ccccc2c1CS(=O)(=O)c1ccccc1	ATG4B inh 43 | PLA2 ctr inactive
CCOC(=O)c1ccc(Nc2ncnc3ccc(C)cc23)cc1	none (not shown: Neddylation inh)
NC(=O)c1ccc(-n2nnnc2Oc2ccccc2)cc1	ATG4B inh 54 | PLA2 ctr inactive
OC(c1ccc(Cl)cc1)c1ncc(-c2cccc(C(F)(F)F)c2)[nH]1 (centres undefined)	none (no result: ATG4B inh)
CN1OC[C@@H]2CN(S(=O)(=O)c3ccccc3)[C@H](c3ccccc3Br)C[C@@H]21	none (no result: ATG4B inh)
CCc1ccc(C=C2SC(=S)N(CCCC(=O)Nc3ccc(C(=O)O)cc3)C2=O)cc1	none (no result: ATG4B inh)
CN(CCC#N)C(=O)COC(=O)c1c2c(nc3ccccc13)/C(=C\c1ccco1)CC2	SUMO1-SIM PPI 57
Cc1ccc(NS(=O)(=O)c2cc([N+](=O)[O-])ccc2NNC(=S)Nc2cc(C)ccc2C)c(C)c1	ATG4B inh 58 | PLA2 ctr 73
CCN(CC)C(=O)C1=C(C)N(Cc2ccc(C(C)(C)C)cc2)C(=O)C(CC(=O)NC(c2ccccc2)c2ccccc2)C1 (centres undefined)	none (no result: ATG4B inh)
NC(=O)c1ccc(C(F)(F)F)n(Cc2c(Cl)cccc2Cl)c1=O	ATG4B inh 47 | PLA2 ctr inactive
COC(=O)/C=C1\OCc2ccc(C)cc21	none (no result: ATG4B inh, Rin1-Abl PPI inh)
COc1ccccc1C(=O)Oc1ccc(C(C)(C)C)cc1	ATG4B inh 42 | PLA2 ctr 50
O=C(Nc1ccc(N2CCCC2)cc1)c1ccc(Cl)cc1Cl	none
COc1ccc(NC(=O)CSc2cccc3cccnc23)c(OC)c1	none
CC1(C(=O)NCc2cccnc2)Cc2c(-c3cccc(C(F)(F)F)c3)ccnc2O1 (centres undefined)	none (no result: ATG4B inh)
Cc1ccc(-c2cc(-c3ccc(C)cc3O)[nH]n2)cc1	none
Cc1noc(C)c1COc1ccc(C(=O)OCC(=O)NCc2ccccc2Cl)cc1	ATG4B inh 44.9 | ATG4B conf 64.1 | PLA2 ctr inactive
Cc1ccc(N=Nc2c(N)nn(-c3ccccc3)c2N)cc1	ATG4B inh 57 | PLA2 ctr 71
N#CCCCc1cn(-c2nc3ccccc3s2)nn1	none (no result: ATG4B inh, Rin1-Abl PPI inh)
CCCCCCCCCCCCCCCC[N+](C)(C)CCl	ATG4B inh 56 | ATG4B conf 57 | PLA2 ctr inactive
CC(C)C[C@H]1CN(CCCC[C@H]2CNC(=O)C(=O)N2CCC2CCCCC2)C(=O)C(=O)N1CC1CCCCC1	none (no result: ATG4B inh, Rin1-Abl PPI inh)
COc1ccc(C(=O)N2CCCC(Nc3ccc(C(C)C)cc3)C2)c(OC)n1 (centres undefined)	ATG4B inh 76 | PLA2 ctr 78
Fc1cccc2sc(Nc3nc4cc5c(cc4s3)OCO5)nc12	none (not shown: Neddylation inh)
O=C(CSc1ccc(Cl)cc1)Nc1ccccc1Oc1ccccc1	ATG4B inh 40 | PLA2 ctr inactive
CC(=O)Nc1ccc(N/C=C(\C=O)c2nc3ccccc3o2)cc1	none (not shown: Neddylation inh)
O=C1CCCC2=C1C1(CCCC1)N=C(Nc1nc3ccccc3s1)N2	ATG4B inh 74.5 | PLA2 ctr inactive
Cc1noc(C)c1CSc1nc2ccccc2c(=O)n1-c1ccc(Cl)cc1	ATG4B inh 71 | PLA2 ctr 70
COc1ccc(OC)c(NC(=O)C2(C)CCN2Cc2ccccc2Cl)c1 (centres undefined)	none (no result: ATG4B inh)
OC(c1cc(-c2cccc(Cl)c2)nc2ccccc12)C1CCCCN1 (centres undefined)	ATG4B inh 42 | PLA2 ctr 66
CCOCCCNC(=O)C(NC(=O)CNC(C)=O)c1ccc(Cl)cc1 (centres undefined)	none
O=C(c1nc2nc(-c3ccccc3)cc(C(F)(F)F)n2n1)N1CCOCC1	none
Cn1nc(-c2ccccn2)nc2c(=O)n(C)c(=O)nc1-2	ATG4B inh 79.3, Rin1-Abl PPI inh 41.8 | ATG4B conf inactive | PLA2 ctr inactive
Cc1ccc(-c2cc(-c3ccccc3[N+](=O)[O-])[nH]n2)c(O)c1	ATG4B inh 61 | PLA2 ctr 75
CCCC(CNC(C)=O)(C1=CCCCC1)c1ccccc1 (centres undefined)	none (no result: ATG4B inh)
